SENP7 block = inhibitors of human SENP7 protease; inhibition, % at 5 µM; recombinant SENP7, Z-RLRGG-aminoluciferin luminescence, 40 min; Q9BQF6; hit rate 1.5% among 330,000;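 active = inhibition above about 50% at the single test dose, limit read from the data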;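 note: plate controls were DMSO with enzyme for no effect and no enzyme buffer wells for full effect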
SENP6 inh = SENP6 protease inhibition. Q9GZR1. Recombinant SENP6 catalytic domain, aminoluciferin luminescence. inhibition, % at 10 µM. hit rate 1.8% among 330,000. AID 2599;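 active = inhibition above about 50% at the single tested dose, limit read from the data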;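 note: plate controls were DMSO wells with enzyme for no effect and DMSO wells lacking enzyme for full effect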
TRAIL sens C8 = caspase-8 TRAIL sensitization. NB7+C8 cells + TRAIL, ATPlite viability luminescence. inhibition (viability loss, TRAIL sensitization), % at 10 µM. hit rate 1% among 360,000. AID 624354;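 active = compounds causing at least 50% loss of cell viability in the single-dose screen, relative to plate controls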
SENP8 block-1 = SENP8 protease inhibition; Q96LD8; purified SENP8, Z-RLRGG-aminoluciferin cleavage, luminescence; inhibition, % at 10 µM; hit rate 1.2% among 330,000; in the data active = inhibition above about 50%
Target sequence (Q96LD8 whole entry, looked up): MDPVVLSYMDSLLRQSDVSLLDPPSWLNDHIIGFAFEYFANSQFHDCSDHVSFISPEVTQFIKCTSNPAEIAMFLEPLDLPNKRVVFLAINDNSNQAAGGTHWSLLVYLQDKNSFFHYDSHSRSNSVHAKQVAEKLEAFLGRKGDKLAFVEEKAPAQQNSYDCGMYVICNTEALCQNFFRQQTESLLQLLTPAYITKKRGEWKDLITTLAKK
SENP8 block-2 = blocks human SENP8 cleavage of Nedd8 substrate. Q96LD8. inhibition, % at 20 µM. recombinant SENP8, Nedd8 substrate fluorescence. hit rate 0.64% among 360,000; in the data active = inhibition mostly above about 40%, no sharp cut-off; inactive = mostly below about 27%
PPC-1+TRAIL kill = PPC-1 cancer cell killing with TRAIL present; PPC-1 cells + TRAIL, ATPLite viability luminescence; AID 1443; cell killing (% activity), % at 4 µM or 5 µM; hit rate 0.41% among 220,000;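 active = cell killing above 50% in the first pass at 4 µM, then a duplicate retest at 5 µM averaging 50% or more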;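 note: plate controls were cells with TRAIL plus DMSO for no effect and medium-only wells lacking cells for full effect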
SENP8 confirm = human SENP8 inhibition, confirmed; Recombinant SENP8, Z-RLRGG-aminoluciferin luminescence, 60 min; hit rate 40% among 6,200; AID 488912; inhibition, % at 12.5 µM; shares compounds with SENP7 block;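 active = mean inhibition across replicates above about 50%, limit read from the data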
SENP6 confirm = confirmation of human SENP6 protease inhibitors | shares compounds with SENP7 block | recombinant SENP6, Z-RLRGG-aminoluciferin luminescence | inhibition, % at 12.5 µM | hit rate 58% among 6,200 | AID 488915
SENP7 confirm = human SENP7 inhibition, confirmed. hit rate 69% among 6,200. inhibition, % at 12.5 µM. shares compounds with SENP7 block. AID 488917. recombinant SENP7, Z-RLRGG-aminoluciferin luminescence, 40 min
Casp3 select = inhibits human caspase-3 in SENP selectivity test. shares compounds with SENP7 block. purified caspase-3, Z-DEVD-aminoluciferin luminescence, 60 min. inhibition, % at 12.5 µM. hit rate 60% among 6,200;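 active = mean inhibition above about 50%, limit read from the data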;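 note: plate controls were enzyme with DMSO for no effect and wells without caspase-3 for full effect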
Target sequence (P42574 28-227 limits assumed): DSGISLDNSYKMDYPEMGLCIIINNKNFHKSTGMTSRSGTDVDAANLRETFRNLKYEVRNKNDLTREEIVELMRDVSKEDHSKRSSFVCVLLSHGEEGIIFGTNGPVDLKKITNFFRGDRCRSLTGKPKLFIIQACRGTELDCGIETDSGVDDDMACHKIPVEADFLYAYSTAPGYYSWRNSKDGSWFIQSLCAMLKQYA
Luc interf = interferes with luciferase luminescence in SENP counter-screen | shares compounds with SENP7 block | Pre-incubated SENP8/Z-RLRGG-aminoluciferin, luciferase luminescence interference | inhibition, % at 12.5 µM | hit rate 39% among 6,200 | AID 488919;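 active = mean inhibition above about 50% when retested at one dose, limit read from the data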;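 note: plate controls were DMSO wells with completed reaction for no effect and substrate without enzyme for full effect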
* marks the source's active call; other numbers are inactive results; i = inactive; · = no result shown. Rows were chosen to be rich in hits. Some 3% of all compounds tested hit in one or more screens of this group.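 Rule for the calls, unless noted: active = mean inhibition above about 50% in the one-dose retest (limit read from the data); inactive = the rest.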

SMILES | SENP7 block | SENP6 inh | TRAIL sens C8 | SENP8 block-1 | SENP8 block-2 | PPC-1+TRAIL kill | SENP8 confirm | SENP6 confirm | SENP7 confirm | Casp3 select | Luc interf
O=C(CCN1C(=O)c2ccccc2S1(=O)=O)Nc1ccc2c(c1)OCCO2 | -8 | -18 | 2 | -16 | 4 | 10 | · | · | · | · | ·
O=C(NC1=C(Nc2ccc(F)cc2)C(=O)c2ccccc2C1=O)c1ccc(Cl)cc1 | 25 | 63* | -2 | 19 | 93* | 24 | 36 | 60* | 19 | 8 | -1
Oc1cc(Br)ccc1C=Nc1ccc(N2CCCCC2)cc1 | 53* | 11 | -5 | 35 | 22 | 27 | 15 | 26 | 2 | 48 | 0
Cc1cc2nn(-c3cccc4ccccc34)nc2cc1N | 12 | 13 | -5 | -4 | -353 | 23 | · | · | · | · | ·
O=C(Nc1ccc(NC(=S)NC(=O)C(c2ccccc2)c2ccccc2)cc1)c1ccccc1 | 6 | -12 | 20 | -4 | 28 | · | · | · | · | · | ·
Cc1cc(/C=C2/C(=O)NN(c3ccccc3)C2=O)c(C)n1-c1ccc(O)cc1 | 44 | 78* | 88* | 56* | 50* | 79* | 3 | 66* | 91* | 62* | 6
O=C(Nc1ccc(OC(F)(F)F)cc1)c1[nH]ncc1[N+](=O)[O-] | 32 | 72* | 4 | 56* | 1 | -8 | 70* | 68* | 88* | 59* | 70*
Cc1[nH]n(C(N)=S)c(=O)c1N=Nc1cccc(Cl)c1 | 72* | 91* | -13 | 89* | 20 | · | 23 | 40 | 20 | 32 | 11
CSc1cccc(NC(=O)/C=C/c2ccc(Cl)cc2)c1 | 59* | 66* | 24 | 38 | 9 | -4 | 54* | 59* | 84* | 33 | 51*
CC(N=C1NS(=O)(=O)c2ccccc21)C(=O)OCC(=O)N(C)C1CCS(=O)(=O)C1 (configuration not stated) | 8 | 1 | 4 | 0 | 15 | · | · | · | · | · | ·
Cc1ccccc1-c1nnc(SCC#N)o1 | -8 | -3 | -7 | -5 | 18 | 14 | · | · | · | · | ·
COc1ccc(-c2csc3ncn(CC(=O)N4CCOCC4)c(=O)c23)cc1 | -3 | 5 | 3 | -4 | -25 | 17 | · | · | · | · | ·
CN(C)c1ccc(C=c2c3ccccc3n3c2c2ccccc2[n+]3C)cc1 | · | · | 35 | · | -470 | · | · | · | · | · | ·
Cc1cccc(NC(=O)c2nc[nH]c2C(=O)NCCCCCNC(=O)OC(C)(C)C)c1 | 6 | 0 | 33 | 4 | 8 | · | · | · | · | · | ·
COc1ccc(CCn2nc(C)c([N+](=O)[O-])c2C)cc1 | 59* | 71* | -12 | 30 | 1 | · | 57* | 53* | 82* | 79* | 62*
c1csc(-c2nc(-c3ccc(-c4ccon4)s3)no2)c1 | 88* | 51* | 14 | 44 | -231 | 20 | 4 | 16 | 15 | 24 | 8
Nc1cccc2c1C(=O)N(CCOc1ccc(F)cc1)C2=O | 55* | 68* | -18 | 49 | -321 | · | 55* | 48 | 85* | 53* | 5
O=C(Cc1csc(NC(=O)Nc2ccc(Cl)cc2)n1)NC1CCCC1 | 3 | -12 | 25 | -13 | 2 | · | · | · | · | · | ·
O=Cc1ccc(-c2nc3ccccc3s2)o1 | 80* | 63* | 20 | 70* | -358 | 21 | -3 | 70* | 87* | 82* | 23
COCCCNC1=C(C#N)C(=O)NC(c2cccs2)S1 (configuration not stated) | · | · | -3 | · | 16 | · | · | · | · | · | ·
COc1ccc(C(=O)Nc2ccc3c(c2)OCCO3)c(OC)c1 | · | · | 46 | · | 19 | · | · | · | · | · | ·
O=c1[nH]c(-c2ccccn2)nc2ccccc12 | 5 | -5 | 11 | 2 | 0 | 12 | · | · | · | · | ·
Nc1c(-c2ccccc2)cnc2c(-c3ccccc3)cnn12 | 74* | 43 | 84* | 5 | i | · | 8 | 19 | 50* | 55* | 2
CN(C)CCN(C)C1CN(Cc2ccc(F)cc2)S(=O)(=O)C1 (configuration not stated) | · | · | 2 | · | 10 | · | · | · | · | · | ·
O=C(Nc1ccc(NC(=O)c2ccco2)nc1)c1ccccn1 | 51* | 54* | 42 | 24 | 6 | 29 | -6 | 36 | 74* | 80* | 32
SMILES | SENP7 block | SENP6 inh | TRAIL sens C8 | SENP8 block-1 | SENP8 block-2 | PPC-1+TRAIL kill | SENP8 confirm | SENP6 confirm | SENP7 confirm | Casp3 select | Luc interf
O=C(Nc1ccc(-c2nc3cc(Cl)ccc3o2)cc1)C1CCCO1 (configuration not stated) | 70* | 30 | 23 | 10 | -266 | 6 | 12 | 18 | 42 | 42 | 10
CCc1nc2c(OCCn3cccc3)cccn2c1N(C)C(=O)c1ccco1 | · | · | -10 | · | 9 | · | · | · | · | · | ·
Fc1c(F)c(F)c(CSc2nc3ccccc3[nH]2)c(F)c1F | 4 | -2 | 10 | -5 | 26 | 2 | · | · | · | · | ·
CCOC(=O)C1=C(O)C(=O)N(c2ccc(S(N)(=O)=O)cc2)C1c1cccc([N+](=O)[O-])c1 (configuration not stated) | -5 | -12 | -20 | -9 | 26 | 2 | · | · | · | · | ·
Cc1occc1C(=O)Nc1ccc2c(c1)OCCO2 | 84* | 89* | 6 | 73* | 8 | 32 | 11 | 78* | 95* | 90* | 76*
O=C(Nc1ccccc1)c1ccccc1C(=O)N1CCCCC1 | 4 | 0 | -1 | 4 | 1 | -5 | · | · | · | · | ·
O=C(Nc1ccc(OCc2ccccc2)cc1)c1cccs1 | 84* | 70* | 12 | 58* | 18 | · | 41 | 60* | 93* | 73* | 0
Cc1ccc(OCc2nc(-c3ccccn3)no2)cc1 | 60* | 40 | 21 | 23 | 3 | 10 | 43 | 45 | 80* | 71* | 44
O=[N+]([O-])c1ccc(NN=Cc2ccc(O)cc2O)nc1 | · | · | 5 | · | -12 | · | · | · | · | · | ·
Brc1ccc(-c2nnc(-c3ccc4c(c3)OCO4)o2)o1 | 61* | 35 | 42 | -9 | -277 | 38 | 7 | 8 | 20 | 39 | 15
CC(C)(C)C(=O)OCc1nc(-c2ccc(F)cc2)cs1 | 45 | 52* | -12 | 24 | 16 | 3 | -4 | 27 | 71* | 25 | 6
